From PubChem BioAssay
Rows were chosen to be rich in hits. Some 4% of all compounds tested hit in one or more screens of this group.
TSHR ag: activates the human thyroid stimulating hormone receptor; 0.48% of 73,000 active; AID 926; Potency, µM (top dose mostly 57.1 µM), for the others: at the top dose activation, hits mostly activators; HEK293-CNG-TSHR cells (CNG channel as cAMP sensor), membrane potential dye, cAMP; P16473; active means well fitted activation curve with a large enough effect in the main read-out, with a control signal flat, not every such curve was filed as active; inconclusive means small, poorly fitted or top-dose-only effect, or a change in a side signal; inactive means no such curve, though single readings can be large or run the other way; % of control where 0% means no effect;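 further: the control signal comes from parental cells without the receptor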
Target sequence (P16473 whole entry, looked up): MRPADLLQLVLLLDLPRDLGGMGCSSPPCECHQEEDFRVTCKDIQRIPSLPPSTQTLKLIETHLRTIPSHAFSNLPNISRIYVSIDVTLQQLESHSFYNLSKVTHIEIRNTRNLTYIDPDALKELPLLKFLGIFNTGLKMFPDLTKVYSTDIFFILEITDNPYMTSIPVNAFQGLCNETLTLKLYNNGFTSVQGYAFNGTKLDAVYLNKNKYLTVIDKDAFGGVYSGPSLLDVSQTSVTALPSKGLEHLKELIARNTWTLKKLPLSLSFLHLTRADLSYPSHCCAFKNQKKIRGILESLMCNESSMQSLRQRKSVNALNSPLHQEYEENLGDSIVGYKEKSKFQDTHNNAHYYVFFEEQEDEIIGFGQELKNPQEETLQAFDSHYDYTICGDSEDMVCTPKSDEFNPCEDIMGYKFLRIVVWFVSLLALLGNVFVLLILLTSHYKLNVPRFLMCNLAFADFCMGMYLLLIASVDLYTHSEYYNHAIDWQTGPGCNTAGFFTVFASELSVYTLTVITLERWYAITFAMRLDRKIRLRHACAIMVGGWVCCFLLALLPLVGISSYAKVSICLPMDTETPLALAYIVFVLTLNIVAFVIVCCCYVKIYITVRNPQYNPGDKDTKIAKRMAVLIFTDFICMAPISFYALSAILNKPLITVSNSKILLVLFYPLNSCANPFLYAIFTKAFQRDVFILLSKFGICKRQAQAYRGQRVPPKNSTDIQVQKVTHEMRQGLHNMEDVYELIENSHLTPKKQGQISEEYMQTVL
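HEK 293 cells stably expressing TSHR and a modified CNG channel, with CNG-only parental cells as counterscreen, were preloaded 60 min at room temperature with membrane potential dye containing 100 uM RO 20-1724. Compound exposure was 30 min, and depolarization was read as fluorescence at 590 nm.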
PK Bst: pyruvate kinase (B. stearothermophilus) modulation; purified pyruvate kinase, luminescence ATP production; ribose 5-phosphate activator present at AC10; 1.2% of 51,000 active; Potency, µM; in the data active means potency below about 11 µM; inconclusive means mostly about 12 µM to 25 µM;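 the screen sought inhibitors and activators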;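 further: scaled between full activation by ribose 5 phosphate and full inhibition by luteolin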
HEK293 cAMP cs: parental HEK293 cAMP activation (counter-screen); parental HEK293 CNG cAMP sensor, membrane potential fluorescence; Potency, µM (doses to about 57.1 µM), for the others: top-dose activation, usual class: activators; 2.5% of 73,000 active; AID 938; further: % of control where 0% means no effect; nearly all actives have a fitted effect of over 55% in size
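Counterscreen for endogenous-receptor signalling: CNG-channel HEK 293 cells report cAMP rise by membrane depolarization. After 60 min dye equilibration with 100 uM RO 20-1724, compounds incubated 30 min before bottom-read fluorescence at 590 nm.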
GBA activity: alters purified human glucocerebrosidase activity; P04062; purified enzyme, resorufin glucoside fluorescence (screen aimed at inhibitors), 20 min; Potency, µM; 1.1% of 48,000 active; AID 360; in the data active means potency below about 15 µM; inconclusive means mostly about 16 µM to 33 µM;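 further: the screen sought inhibitors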
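Wild-type enzyme at 0.2 nM final in 50mM citric acid/KH2PO4, 10mM sodium taurocholate, 0.01% tween-20, pH 5.9, with resorufin beta-D-glucopyranoside at 30 uM final. Compounds titrated, 20 min at RT, red fluorescence read; AC50 from titration.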
Casp1 inh: caspase-1 (human) inhibition, allosteric or competitive. P29466. 0.03% of 75,000 active. Potency, µM (titrated, usually from 57.5 µM), without a hit: top-dose activity change, negative = inhibition, hits mostly inhibitors. Caspase-1 enzyme, Ac-WEHD-AFC fluorogenic rate;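 further: plate controls were vehicle for no effect and no substrate for full effect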
Casp7 inh: allosteric or competitive inhibitors of human caspase-7; AID 889; 0.02% of 75,000 active; Potency, µM (doses to about 57.5 µM), for inactives: at the top dose activity change, negative = inhibition, usual class: inhibitors; recombinant caspase-7, Ac-DEVD-AFC fluorescence rate; active means well fitted inhibition curve with a large enough effect in the main read-out, with a control signal flat, not every such curve was filed as active; inconclusive means small, poorly fitted or top-dose-only effect, or a change in a side signal; further: % of control where 0% means no effect
* = called active by the depositor; i = inactive; ? = inconclusive; . = no result given; [ ] = another dose, or the depositor's remark. Unless noted, the call rests on the fitted dose curve; in most records, active means well fitted curve in the direction sought with a large enough effect; inconclusive means small, poorly fitted or top-dose-only effect, or another doubt; inactive means no such curve, though single readings can be large; an effect the other way counts as inactive or inconclusive. Potency means the concentration at half of the fitted maximal effect.

SMILES | TSHR ag | PK Bst | HEK293 cAMP cs | GBA activity | Casp1 inh | Casp7 inh
CN1CCN([C@@H]2Cc3ccccc3Sc3ccc(Cl)cc32)CC1 | ? | . | ? | . | 0% | -2%
COc1ccc(-c2cc(C(=O)N/N=C/c3ccc(OC)c(OC)c3)[nH]n2)cc1 | -1% | . | -2% | . | -3% | -1%
O=S(=O)(c1cccc2cccnc12)N1CCc2ccccc21 | ? | 1.4* | ? | >77 | -5% | -4%
O=C(NCCCN1CCOCC1)c1ccc(-n2c(=O)c(=O)[nH]c3ccccc32)cc1 | 3% | . | -16% | . | -3% | 0%
COc1cccc(-c2nc(Cc3ccc(OC)c(OC)c3)no2)c1 | ? | . | 25µM* | . | -1% | -2%
CCOC(=O)c1cnn(-c2cc(C)c3ccccc3n2)c1N | ? | . | ? | 12* | 0% | 3%
CC(C)(C)c1cc(C(F)(F)F)nc(SCCCNC(=O)c2ccco2)n1 | 25µM* | >57 | 26% | ? | -3% | 1%
CC#CCN(CC#CC)S(=O)(=O)c1ccc(-n2cnnn2)c(OC)c1 | ? | >57 | 13µM* | >77 | 0% | -1%
CC(Sc1ccc2c(c1)OCCO2)C(=O)Nc1ccc2c(c1)OCO2 (stereo unspecified) | ? | >57 | ? | 15* | 0% | 9%
CCS(=O)(=O)Nc1ccc(-c2nnc(SCC(=O)c3cccc(OC)c3)o2)cc1 | ? | >57 | ? | 11* | -5% | -5%
NC1=NC2(CCC(c3ccccc3)CC2)n2c(nc3ccccc32)N1 (stereo unspecified) | 1%[11.4 µM] | >57 | 19% | 15* | ? | -11%
C=C/C(C)=C/[C@]1(C)SC(=O)C(C)=C1O | 5% | . | 5% | . | 3% | -1%
CCC(=O)N1CCN(c2ccccc2NC(=O)COc2cccc(C)c2)CC1 | ? | >57 | 20µM* | >77 | 0% | -4%
c1ccc(Cn2nnnc2C(c2cccs2)N2CCc3ccccc3C2)cc1 (stereo unspecified) | ? | >57 | 10µM* | >77 | -2% | -3%
Cn1cccc1C(=O)N1CCC[C@@]2(CCN(C(c3ccccc3)c3ccccc3)C2)C1 | ? | . | 10µM* | . | -4% | -3%
N#CC1=C(N)OC2=C(CCC/C2=C/c2ccoc2)C1c1ccoc1 (stereo unspecified) | 25µM* | >57 | 10% | >77 | . | ?
CN(C)c1nc(NCc2ccccc2)nc(Oc2ccc(=O)[nH]n2)n1 | 20µM* | >57 | 12% | >77 | -1% | 1%
CCc1ccccc1NS(=O)(=O)c1ccc(SC)cc1 | 25µM* | . | 15% | >77 | -2% | -1%
NC(=O)c1ccccc1 | ? | . | -4% | . | 6% | 2%
N#Cc1nc(-c2ccccc2)oc1N1CCCCC1 | ? | >57 | ? | >77 | -1% | -1%
O=C(Nc1ccc2nc(-c3cccnc3)[nH]c2c1)c1ccco1 | -8% | . | 0% | . | 1% | -1%
Cc1sc(NC(=O)CSc2nnc(COc3ccccc3)n2C)c(C#N)c1C | ? | >57 | 6.3µM* | >77 | -3% | -2%
c1ccc2c(c1)CCN(c1nc3cc4c(cc3s1)OCO4)C2 | -27% | 2.8* | -14% | >77 | -7% | -25%
Cc1cc(C)c2c(-n3cccc3)c(C(=O)O)sc2n1 | ? | >57 | ? | >77 | -2% | 1%
OCCN1CCN(c2nc(-c3ccccc3)nc3c2oc2ccccc23)CC1 | . | 6* | -2% | i | -2% | 0%
SMILES | TSHR ag | PK Bst | HEK293 cAMP cs | GBA activity | Casp1 inh | Casp7 inh
CC1(C)C(=O)NC2=C1C(=O)C(=O)c1ccccc12 | -11% | . | -2% | . | ? | -13%
CCc1nnc(NC(=O)CSc2nnc(-c3ccccc3NC(=O)c3ccccc3)o2)s1 | 5% | >57 | 9% | >77 | -2% | 0%
Cc1cc(C)nc(NC(=O)c2c(-c3c(Cl)cccc3Cl)noc2C)n1 | -2% | >57 | 2% | >77 | -1% | 1%
CCCn1c(NC(=O)c2ccc(Cl)c(S(=O)(=O)N3CCCC3)c2)nc2ccccc21 | ? | >57 | 16µM* | . | -4% | -6%
N#Cc1nc(COc2cccc(Cl)c2)oc1N1CCCC1 | ? | . | 13µM* | . | 2% | -12%
Cc1ccc2[nH]c(=O)c(C(c3nnnn3CC3CCCO3)N3CCc4ccccc4C3)cc2c1 (stereo unspecified) | 13% | >57 | 6% | >77 | ? | -6%
Cc1ccc2cc3c(N)c(C(=O)N4CCOCC4)sc3nc2c1 | -4% | 11* | -7% | >77 | -3% | -5%
Cc1cc(C)n(-c2nnc(C)n2/N=C/c2ccco2)n1 | . | >11 | . | . | . | .
CCC(C)(C)C(=O)O[C@@H]1C[C@@H](C)C=C2C=C[C@H](C)[C@H](CC[C@@H]3C[C@@H](O)CC(=O)O3)[C@H]21 | . | . | 21% | . | -4% | -12%
CCCCCc1c(O)c2ccccc2[nH]c1=O | 4% | >57 | 11% | . | -2% | 2%
CCOC(=O)c1sc(NC(=O)CSc2nnc(-c3ccco3)n2CC)c(C(=O)OCC)c1C | ? | >57 | ? | >77 | -4% | -13%
Cc1nnc(NC(=O)C2CCN(c3nnnn3-c3ccccc3)CC2)s1 | 3% | >57 | 10% | 8.7* | 6% | -1%
Cc1cccc(OCCCCCn2ccnc2)c1C | ? | . | 32µM* | . | 0% | 0%
CCOC(=O)C1=C[C@@]2(CC)CCCN3CCc4c(n1c1ccccc41)C32 (stereo partly specified) | . | . | . | . | -1% | -1%
c1ccc(-c2nnn(C34CC5CC(CC(C5)C3)C4)n2)cc1 | 32µM* | . | 19% | . | -1% | -1%
O=c1c(-c2ccc(Cl)cc2)nc2cnc(N3CCNCC3)nc2n1-c1ccccc1 | 1% | . | -13% | . | . | ?
Cc1nnc2n(Cc3ccccc3)c(=O)c3c4c(sc3n12)CCCC4 | 7% | >57 | 17% | >77 | 0% | 1%
C#C[C@]1(O)CCC2C3CCC4=Cc5oncc5C[C@@]4(C)C3CC[C@@]21C (stereo partly specified) | . | . | . | . | -4% | -3%
O=C(O)CCc1ccc(-c2ccc(Br)cc2)o1 | ? | . | 4µM* | >77 | -6% | 0%
O=C(O)c1cc(Cl)cc(Cc2cc(Cl)cc(C(=O)O)c2O)c1O | 6%[11.4 µM] | . | 24%[11.4 µM] | . | 3%[11.5 µM] | -3%[11.5 µM]
O=Nc1ccc(NO)cc1 | 5% | . | 15% | . | -2% | -1%
CCNc1ncc2nc(-c3cn(C)c4ccccc34)c(=O)n(Cc3ccc(F)cc3)c2n1 | 7% | . | 6%[0.457 µM] | . | ? | ?
c1ccc(CO[C@H]2NCCN2Cc2ccccc2)cc1 | 12%[11.4 µM] | . | 28%[11.4 µM] | . | 4%[11.5 µM] | 0%[11.5 µM]
CC(=O)OCC1OC(C#Cc2ccc(F)cc2F)C=CC1OC(C)=O (stereo unspecified) | . | . | 14%[11.4 µM] | . | -1%[11.5 µM] | -2%[11.5 µM]
COC(=O)c1sccc1NC(=O)c1ccc(Br)o1 | ? | . | 4µM* | . | -13% | -2%
Fc1ccc(OCc2nc(-c3ccc(Br)o3)no2)c(F)c1 | ? | . | 2.5µM* | . | -1% | -4%
Clc1ccc(C(c2nnnn2C2CCCC2)N2CCSCC2)cc1 (stereo unspecified) | ? | >57 | 3.2µM* | . | -2% | -1%
